Hits are enriched below; roughly 1.5% of the tested compounds scored in any of these assays.
V-ATPase pHluor: regulators of yeast V-ATPase proton pumping, primary screen, pHLuorin cytosolic pH fluorescence | response, % at 10 µM | actives 0.37% (n = 350,000) | S. cerevisiae | AID 504577, 2011; in the data active = response mostly above about 7.3%, no sharp cut-off; inactive = mostly below about 5.4%; also: actives read high
CRFBP-R2 agonist: agonists of CRF-BP/CRF-R2 complex, primary screen, cell-based, HEK293, calcium dye fluorescence, uHTS; CRF-binding protein / CRF receptor 2 complex (human); calcium dye fluorescence (FLIPR); percent of saturating CRF peptide response; activation, % at 13.2 µM; actives 0.46% (n = 350,000);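 active = activation of at least 50%, plus an integration ratio under a set limit after plate pattern correction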
CRFR2-BP antag: antagonists of CRF-BP/CRF-R2 complex, primary screen, cell-based, HEK293, calcium dye fluorescence, uHTS | CRF-induced calcium fluorescence | inhibition, % at 11.8 µM | actives 0.59% (n = 350,000) | AID 588475, 2011;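 active = inhibition of the ligand-induced calcium signal above about 50% at the single tested concentration, limit read from the data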
NTR1 agonist: agonists of human NTR1, primary screen, imaging, U2OS cells, beta-arrestin-GFP, high content. Neurotensin receptor type 1 (Homo sapiens), P30989. NTR1-U2OS beta-arrestin-GFP spot imaging, agonist mode. activation, % at 20 µM. actives 0.17% (n = 330,000). AID 493036, 2011;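 active = activation at or above 40% of the spot to cytoplasm intensity ratio, with at least 20 cells analyzed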
Target sequence (P30989 whole entry, looked up): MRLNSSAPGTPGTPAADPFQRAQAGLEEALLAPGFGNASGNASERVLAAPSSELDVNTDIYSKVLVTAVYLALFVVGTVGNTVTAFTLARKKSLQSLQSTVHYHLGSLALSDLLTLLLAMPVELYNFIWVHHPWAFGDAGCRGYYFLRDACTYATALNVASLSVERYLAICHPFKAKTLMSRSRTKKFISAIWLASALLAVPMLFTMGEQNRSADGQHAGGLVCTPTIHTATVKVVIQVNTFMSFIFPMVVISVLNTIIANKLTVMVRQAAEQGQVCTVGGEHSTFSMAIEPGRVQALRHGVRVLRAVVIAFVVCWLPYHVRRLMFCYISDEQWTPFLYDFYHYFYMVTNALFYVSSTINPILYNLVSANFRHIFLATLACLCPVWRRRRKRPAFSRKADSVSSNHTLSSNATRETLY
Each line names hits and unclear results; the compound was inactive in the other large screens.

C=CCOC(=O)C1=C(C)NC2(O)c3ccccc3C(=O)C12O (stereo unspecified)	CRFR2-BP antag 69
Cc1cc(C)cc(N=Cc2[nH]c3ccc(Br)c(Cl)c3c2O)c1	CRFBP-R2 agonist 197.0 (no result: NTR1 agonist)
COc1ccc(-c2csc(NC(=O)CSc3nc(SC)ns3)n2)cc1	CRFR2-BP antag 85.3
COc1cccc(C2C3CN(C)CC=C3C(C#N)=C(N)C2(C#N)C#N)c1OC (stereo unspecified)	CRFBP-R2 agonist 72
CC(C)CSc1nnc2[nH]c(=O)cc(N)n12	CRFR2-BP antag 96
COc1ccc2c(C(=O)c3ccc(Cl)cc3)n(CCCC(N)=O)[n+]([O-])c2c1	none
N#C/C(=C\c1ccc(O)cc1)c1nc2ccccc2o1	none
CN(C)c1ccc(/C=C/C(=O)c2ccc(O)cc2)cc1	CRFBP-R2 agonist 156 (no result: NTR1 agonist)
COC(=O)c1c(NC(=O)COC(=O)CCNS(=O)(=O)c2ccccc2)sc(C)c1C	none
O=C(Nc1ccc(-n2cnnn2)cc1)c1cn2ccccc2n1	CRFBP-R2 agonist 104.0
O=C(COc1cccc(NC(=O)c2ccccc2)c1)c1ccc(F)cc1	none
Cc1nnc(C)n1/N=C/c1ccccc1	none
COc1ccc(NC2CCCN(C(=O)C3=NN(C)C(=O)CC3)C2)cc1OC (stereo unspecified)	none
CCn1nnc2cc(C(=O)Nc3cc(Cl)ccc3C)ccc21	none
COc1ccc(/C=N/Nc2cc(C)nc3ccc(Br)cc23)cc1	none
O=C1C(Cl)=C(NCCc2ccccc2)C(=O)N1CCc1ccccc1	none
COCC(=O)N(C)[C@H]1C[C@H]2c3cc(N4CCN(C)CC4)ccc3CCN2C(=O)[C@H]1[C@H](C)O	CRFR2-BP antag 111.1 (no result: NTR1 agonist)
CCOc1ccc(Cl)cc1S(=O)(=O)n1nnc2ccccc21	CRFR2-BP antag 107
CC(=O)Nc1ccc(N2C(=O)c3cccc4c(O)ccc(c34)C2=O)cc1	CRFBP-R2 agonist 200.7
Cc1cc(C)c(S(=O)(=O)n2ccc3ccccc32)c(C)c1	CRFR2-BP antag 58
Cc1ccc(C(=O)NNC(=S)NC(=O)c2ccc(Cl)cc2)cc1	CRFBP-R2 agonist 216.2
Cc1ccc(/C=N/n2c(-c3cccc(Cl)c3)n[nH]c2=S)o1	CRFR2-BP antag 83
O=C(NN1C(=O)CSC1=S)c1cccnc1	CRFR2-BP antag 77
COc1ccc(N2CCN(C(=O)c3cc(=O)c4cc(C)c(C)cc4o3)CC2)cc1	CRFR2-BP antag 110.8
Cc1ccc(C)c(S(=O)(=O)N2CCN(C(=O)[C@H](C)N3C(=O)C4CC=CCC4C3=O)CC2)c1 (stereo partly specified)	none
C=CCNC(=O)c1ccc(OC2CCN(S(=O)(=O)N(C)C)CC2)cc1	none
Fc1cccc(Nc2nc3ccccc3n3cnnc23)c1	none
O=C1CSC(c2cn(-c3ccccc3)nc2-c2cc3ccccc3oc2=O)N1Cc1ccccc1 (stereo unspecified)	none
Cc1ccccc1-n1c(C)nnc1SCC(=O)N1CCc2ccccc2C1	none
Cc1cc2c(cc1S(=O)(=O)NCc1ccccc1)n(C)c(=O)c(=O)n2C	none
COc1ccc(C(=O)NNC(=O)CSc2nnc(-c3cccnc3)n2C)cc1	none
CCSc1nnc(NC(=O)C(CC)(C(F)(F)F)C(F)(F)F)s1	CRFR2-BP antag 56
CCN1CCC[C@H]1CNCCCn1cnc2c(SC)ncnc21	none (no result: NTR1 agonist)
O=c1c(/C=C(\O)c2ccccc2)nc2ccccc2n1-c1ccccc1	CRFBP-R2 agonist 155.9
C=CCN1C(=O)N/C(=C/c2ccc(N3CCOCC3)o2)C1=O	none (no result: V-ATPase pHluor, CRFBP-R2 agonist, CRFR2-BP antag)
Cc1ccc(C)c(N2CCN(S(=O)(=O)c3ccc4c(c3)C(C)(C)C(=O)N4C)CC2)c1	CRFR2-BP antag 127.0
CC1=NOC(=O)/C1=C\c1ccc(-c2cccc(Cl)c2)o1	CRFBP-R2 agonist 64
COCOCCn1cc(CN2CCS(=O)(=O)N(Cc3ccc(-c4cccc(CO)c4)cc3)C(C)C2=O)nn1 (stereo unspecified)	none (no result: NTR1 agonist)
O=C1NC(=S)S/C1=C/c1ccc(N2CCOCC2)o1	CRFBP-R2 agonist 52
O=C(COC(=O)c1ccc([N+](=O)[O-])s1)Nc1cccc(S(=O)(=O)NC2=NCCCCC2)c1	CRFR2-BP antag 68.3
CCCc1cc(=O)oc2cc(OCC(=O)N3CCOCC3)c(Cl)cc12	none
O=c1c(O)c(-c2cccs2)oc2ccc(Cl)cc12	CRFBP-R2 agonist 267
CC1CCN(C(=O)C2CCN(S(=O)(=O)c3cccnc3)CC2)CC1	CRFR2-BP antag 75.1
CC(=O)Nc1ccc(S(=O)(=O)N2CCN(Cc3csc(C)n3)CC2)cc1	none
Cc1ccc(C(=O)O)cc1NC(=S)NC(=O)c1ccc(-c2ccc(Cl)cc2)o1	none
CC(=O)c1ccc(C(=O)Nc2nnc(-c3ccc(Cl)cc3)o2)cc1	none
COc1ccc(C2CC(=O)C(C=NCCN3CCN(C(=S)Nc4ccccc4)CC3)=C(O)C2)cc1OC (stereo unspecified)	none
N#Cc1ccc(NC(=O)COC(=O)CSc2nnc(-c3ccc(Cl)cc3)o2)cc1	CRFR2-BP antag 52
Cc1cccc(NC(=O)CNC(=O)CN2C(=O)NC3(CCc4ccccc43)C2=O)c1C (stereo unspecified)	none
O=C(OCc1nnc(-c2ccc([N+](=O)[O-])cc2)o1)c1ccc(F)c(S(=O)(=O)N2CCOCC2)c1	V-ATPase pHluor 17
COc1ccc(CC(=O)Nc2cccc(SC)c2)cc1OC	none (no result: NTR1 agonist)
COCCn1c(-c2ccc3ccccc3c2)nc2c1c(=O)[nH]c(=O)n2CC(C)C	none
O=C(O)C1CC(=O)N(Cc2ccccc2)C1 (stereo unspecified)	none
Cc1sc2ncnc(OCC(=O)NC(C)C)c2c1C	CRFR2-BP antag 89.6
Cc1ccc(C(=O)Nc2ncc([N+](=O)[O-])s2)cc1	CRFBP-R2 agonist 58 (no result: NTR1 agonist)
Cc1ccc(C(=O)C=Cc2cccc(C)c2)cc1	CRFR2-BP antag 59.5 (no result: NTR1 agonist)
Cc1cc(O)c(C2=Nc3ccccc3SC(c3ccc(Cl)cc3)C2)c(=O)o1 (stereo unspecified)	CRFR2-BP antag 84
CC(=O)NNC(=S)NC(=O)c1ccc(C)cc1	none
CC(=O)Nc1ccc(NC(=O)C(OC(=O)c2ccccc2)C(OC(=O)c2ccccc2)C(=O)O)cc1 (stereo unspecified)	none
CCCCOc1ccccc1C1NC(=O)CCC1[N+](=O)[O-] (stereo unspecified)	none
Nc1nnc(SCc2ccc(F)cc2)s1	none
O=C(NCc1ccco1)c1ccc(COc2ccccc2[N+](=O)[O-])o1	none
Cc1ccc(-c2n[nH]c(=S)n2/N=C/c2c(C)nn(-c3ccccc3)c2C)cc1	none
Cc1c(N2C(=O)c3cccc4cccc(c34)C2=O)cnn1C	none
CCCN(CC(=O)Nc1ccccc1C)C(=O)c1ccc(C2SCCS2)cc1	none
Cc1cc2nc3c(=O)[nH]c(=O)[nH]c3nc2c([N+](=O)[O-])c1N	CRFBP-R2 agonist 60 (no result: NTR1 agonist)
C=CCN1C(c2ccc(Br)cc2)=CS/C1=C(/C#N)c1nnc(N2CCOCC2)n1-c1ccccc1	none
CCC(C(=O)OCC(=O)N1C(C)CCCC1C)c1ccccc1 (stereo unspecified)	V-ATPase pHluor 284.3
CCc1ccccc1N1C(=O)C2CC=CCC2C1=O (stereo unspecified)	none

Assay outcomes deposited in PubChem by several laboratories.
